Pf growth 48h: Primary qHTS for delayed death inhibitors of the malarial parasite plastid, 48 hour incubation | Potency, µM (titrated, usually from 28.7 µM), for inactives: top-dose activity change, negative = inhibition, hits mostly inhibitors | hit rate 5.9% among 310,000 | P. falciparum luciferase growth in erythrocytes, 48 h; also: % is scaled to controls: 0 for no effect and ±100 for the full control effect
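Luciferase-expressing parasites in RBCs, 2% Hct / 0.1% parasitemia final; RPMI 1640 + 0.5% Albumax; 37 C, 5% CO2, one generation; luminescence read-out, lower signal = inhibition.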
NS1 inh: qHTS Assay for Inhibitors of Influenza NS1 Protein Function. Potency, µM (titrated, usually from 46.1 µM), inactives show at the highest dose activity, positive = more growth. hit rate 0.4% among 270,000. AID 2326, 2010; calls by dose curve; also: actives are rising curves; nearly all actives have a fitted effect of over 50% in size
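Read-out: OD600 growth recovery of NS1-expressing budding yeast. Cells grown overnight at 30C in -URA glucose medium, washed, resuspended and diluted 1:100 in 2% galactose assay medium, pH 6.0. Same strain lacking NS1 served as positive control.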
Pf growth 96h: Primary qHTS for delayed death inhibitors of the malarial parasite plastid, 96 hour incubation. P. falciparum luciferase reporter growth, 96 h. Potency, µM (highest dose often 28.7 µM), inactives show at the highest dose activity change, negative = inhibition, hits mostly inhibitors. hit rate 6.9% among 320,000; also: % is scaled to controls: 0 for no effect and ±100 for the full control effect
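Luminescence readout: decreased luciferase signal marks inhibited growth of reporter-expressing P. falciparum in infected red cells (2% hematocrit, 0.05% parasitemia final), exposed to compound two generations (96 h, 37 C, 5% CO2).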
SARS PLP yeast: qHTS of Yeast-based Assay for SARS-CoV PLP | hit rate 0.19% among 330,000 | S. cerevisiae expressing SARS-CoV PLpro, growth rescue | Potency, µM (top dose mostly 32.9 µM), for the others: top-dose activity, positive = growth rescue, hits mostly activators; calls by dose curve; also: 0% is about no effect; nearly all actives have a fitted effect of over 55% in size
* hit, by the source's call; ? = inconclusive; . = no result shown; [ ] = dose if it differs, or a comment. Only some compounds are listed: those with a hit (about 10% of all), similar ones and a draw of the others. Unless noted, calls follow the shape of the dose curve; as a rule, active = well fitted inhibition curve with a large enough effect; inconclusive = small, poorly fitted or top-dose-only effect, or another doubt; inactive = no such curve, though single readings can be large or run the other way. Potency is read from the fitted curve at half-maximal effect.

SMILES	Pf growth 48h	NS1 inh	Pf growth 96h	SARS PLP yeast
O=C(CNS(=O)(=O)c1ccc(Cl)cc1)NC1CCCCC1	?	.	?	0%
CCC1C/C(=C\c2cccnc2)C(=O)/C(=C/c2cccnc2)C1 (configuration not stated)	7.4µM*	-63%	21%	-80%
CCc1cc(=O)[nH]c(SCC(=O)NCc2ccc3c(c2)OCO3)n1	1%	.	5%	1%
Cc1ccc(Cn2c(C(=O)NCCCN3CCOCC3)cc3sccc32)cc1	12µM*	1%	116%	-1%
Clc1cccc(CNc2nc(-c3cccnc3)nc3ccccc23)c1	?	-15%	?	-60%
CCCNC(=O)C(=O)Nc1ccc2c(c1)N(S(=O)(=O)c1cccs1)CCC2	1%	.	56%	1%
O=C1C(=O)c2ccccc2C(O)=C1CCCCl	0.83µM*	-47%	1.9µM*	-4%
CCCC1(C(=O)OCC)NC(c2ccc(N(C)C)cc2)C2C(=O)N(c3ccccc3)C(=O)C21 (configuration not stated)	?	-1%	.	-19%
COc1ccc(C2CC(c3ccc(Cl)cc3)n3nc(N)nc3N2)cc1 (configuration not stated)	.	5%	?	-6%
O=C(/C=C/c1cn(CC(O)CN2CCOCC2)c2ccccc12)c1cccs1 (configuration not stated)	6.6µM*	-2%	?	0%
O=C(COc1ccc(Cl)cc1Cl)N/N=C/c1ccc(OC2OC(CO)C(O)C(O)C2O)cc1 (configuration not stated)	0%	6%	-7%	1%
CCn1c(SCC(=O)n2c(C)c(C)c3ccccc32)nnc1-c1ccco1	4%	-24%	6.6µM*	3%
CN(C)c1ccc(C(CC(=O)c2ccccc2)C2CCCCC2=O)cc1 (configuration not stated)	1%	-1%	10µM*	-9%
CC(=O)Nc1ccc(C(=O)CSc2ncn(-c3ccccc3)n2)cc1	33%	2%	13µM*	-6%
COc1ccc(S(=O)(=O)N2CCCC2CNC(=O)C(=O)NCCc2ccccc2)cc1 (configuration not stated)	?	.	?	0%
Cc1cccc(-c2cc3c(nn2)-c2ccccc2C3=O)c1	1.3µM*	-63%	.	-8%
CCCCC1(Cc2ccc([N+](=O)[O-])cc2)C(=O)N(c2ccccc2)N(c2ccccc2)C1=O	4.1µM*	22%	?	-41%
CCOCC(=O)Nc1ccc(S(=O)(=O)Nc2nccs2)cc1	-5%	0%	12µM*	-3%
CCc1c(C)sc(NC(=O)c2ccco2)c1C#N	60%	-54%	112%	-13%
Cc1ccc(-c2nn(-c3ccccc3)c3[nH]c(=O)c(CNCc4ccccc4)cc23)cc1	1µM*	3%	-18%	-10%
S=C1NC[C@H](c2ccccc2)N1CC1CCCCC1	?	1%	8.3µM*	-2%
COc1ccc(NC(=O)N2CCCC2C(=O)NCCc2ccccc2)cc1 (configuration not stated)	64%	-9%	220%	-3%
COCCCNC(=O)C1CCN(C(=O)c2cc3sccc3n2Cc2ccc(F)cc2)CC1	.	-42%	?	5%
COc1ccccc1CCNC(=O)/C(=C/c1cccnc1)NC(=O)c1ccccc1	-11%	6%	10µM*	-25%
COc1cccc(C(=O)c2cn(CC(=O)NCc3ccco3)c3nc(C)ccc3c2=O)c1	-18%	12%	4.1µM*	2%
SMILES	Pf growth 48h	NS1 inh	Pf growth 96h	SARS PLP yeast
CCN(CC)CCCNC(=O)C1CCN(c2ncnc3c2sc2cccc(F)c23)CC1	?	7%	1.9µM*	0%
COc1ccc(C(C)=O)cc1CSc1nnc(Nc2ccccc2C)s1	?	3%	4.1µM*	13%
O=C(NCCc1ccccc1)C1CCC(CNS(=O)(=O)c2ccc(F)cc2)CC1 (configuration not stated)	11%	-3%	?	4%
Cc1onc(-c2ccccc2)c1C(=O)NNC(=O)c1ccccc1Br	3%	.	-20%	2%
CCCc1ccc2oc(C(=O)N(C)Cc3ccn[nH]3)c(C)c2c1	48%	-6%	?	-6%
COc1ccc(C2C(C(C)=O)=C(C)N=c3s/c(=C/c4ccc5c(c4)OCO5)c(=O)n32)cc1 (configuration not stated)	13µM*	-7%	?	-7%
O=C(NCCc1ccc(F)cc1)c1cc(-c2ccncc2)nc2ccccc12	?	-4%	?	-1%
c1cnc2ccc(C(c3nnnn3C3CCCCC3)N3CCN4CCCC4C3)cc2c1 (configuration not stated)	?	2%	.	2%
CC(=O)N1c2ccccc2N(Cc2ccc(C)cc2C)C(=O)C1(C)C	.	-49%	1.7µM*	-8%
COc1cc(/C=N/NC(=S)Nc2cccc(S(=O)(=O)N(C)C)c2)cc(OC)c1O	-30%	12%	12µM*	11%
O=C(c1cccs1)N1CCN(C(=O)c2cn(-c3ccccc3)nc2-c2ccccc2)CC1	.	.	.	-4%
Cn1nc(C(F)(F)F)c2cc(C(=O)Nc3ccc(C(F)(F)F)cc3)sc21	6.6µM*	-8%	?	0%
Cc1c(C(=S)NC(=O)C2CC2)c(=O)n(-c2ccccc2)n1C	-30%	.	15µM*	1%
Cc1cnc(C(=O)NCCc2ccc(C(F)(F)F)cc2)cn1	23%	9%	7%	0%
COc1cc(-c2nnc3sc(Cc4ccccc4)nn23)cc(OC)c1OC	?	-10%	6.6µM*	-8%
COCC(=O)N1CCC(Oc2ccc(C(=O)NCc3cnc(C)cn3)cc2)CC1	44%	3%	?	-3%
Clc1ccc(CN2CCSCC2)c(Cl)c1	6%	0%	2%	-1%
CCOC(=O)c1ccc(N2CCCCC2)c(NS(=O)(=O)c2ccc(C)cc2)c1	2.3µM*	14%	1µM*	-2%
C[n+]1c(/C=C/c2ccc(O)cc2)ccc2ccccc21	?	-3%	2.3µM*	1%
CN(C)S(=O)(=O)c1ccc(SCC(=O)N2CC(=O)Nc3ccccc32)nc1	?	.	?	-3%
O=C(N/N=C/c1cc(Cl)ccc1O)c1cccnc1	3.3µM*	-39%	?	11%
CN(CC(=O)Nc1ccc(F)cc1)C(=O)c1cccc(S(=O)(=O)N2CCN(c3ccc(F)cc3)CC2)c1	12µM*	.	?	16%
N#CCCN(CCC#N)C(=O)C1c2ccccc2Oc2ccccc21	4%	-16%	19%	-7%
COc1ccccc1N1CCN(C(=O)c2ccc(CS(=O)(=O)c3ccccc3OC)o2)CC1	?	-10%	9.3µM*	5%
CC(=O)N(c1ccc(Cl)cc1)c1cn(C(C)=O)c2ccccc12	-2%	-3%	-22%[5.75 µM]	0%
Cc1cc(CN2CCC(n3nccc3NC(=O)c3ccccc3Cl)CC2)cc(C)c1O	10µM*	-2%	9%	1%
CCOC(=S)SSC(=S)OCC	-1%	.	-1%	.
COC(=O)[C@]1(Cc2ccccc2)N[C@H](c2ccc(-c3ccc4c(c3)OCO4)cc2)[C@@H]2C(=O)N(C)C(=O)[C@@H]21	?	.	?	-2%

Bioassay records deposited in PubChem BioAssay by National Center for Advancing Translational Sciences (NCATS).
